Here are results for 21 compounds from PubChem BioAssay (NCI).

SMILES strings stand for the structures. The panel holds about 79,000 compounds, 15% with a hit somewhere; the sample as a whole holds those more often. A number with no mark means an inactive call. Active and inactive are the calls of the source. Cut-off read from the data, not from the text of the source: active = growth inhibition above about 70%; inactive = the rest. Where a SMILES comes first, the peptide text is derived from it. The star is where a group is joined. Cbz = O=C(OCc1ccccc1)*; OBn = c1ccc(CO*)cc1

Assay [1] in a line: NCI Yeast Anticancer Drug Screen. Data for the rad50 strain (AID 155).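 Note: 0% = growth of vehicle-only cultures of the same strain.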 The conditions noted are these: S. cerevisiae rad50 strain growth inhibition, active compounds read high; at 50.0 µM unless noted. An outline of the steps: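 Growth of the mutant yeast was measured after compound exposure and referenced to vehicle-treated cultures.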
Assay [2] can be described thus: NCI Yeast Anticancer Drug Screen. Data for the mec2-1 strain (AID 157). The conditions noted are these: S. cerevisiae mec2-1 strain, active compounds read high; at 50.0 µM unless noted. In a few lines:
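Mutant yeast (mec2-1) grown with compound; growth inhibition relative to vehicle control reported.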

Assay [3] is described as follows: NCI Yeast Anticancer Drug Screen. Data for the sgs1 mgt1 strain (AID 161).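 Note: 0% = growth of cultures given vehicle only.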 The conditions noted are these: S. cerevisiae sgs1 mgt1 strain, active compounds read high; at 50.0 µM unless noted. In a few lines:
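Percent growth inhibition was derived by comparing compound-exposed mutant yeast with vehicle-exposed cultures. The strain carries alterations in DNA damage repair.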

Assay [4] in a line: NCI Yeast Anticancer Drug Screen. Data for the cln2 rad14 strain (AID 165).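 Note: 0% = growth equal to vehicle treated cultures.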 The conditions noted are these: S. cerevisiae cln2 rad14 strain, active compounds read high; at 50.0 µM unless noted. An outline of the steps: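 Readout is yeast growth inhibition versus vehicle-treated controls, using a strain with cln2 and rad14 alterations exposed to compound.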
A short description of assay [5]: NCI Yeast Anticancer Drug Screen. Data for the bub3 strain (AID 167). The conditions noted are these: S. cerevisiae bub3 mutant strain, active compounds read high; at 50.0 µM unless noted. In a few lines:
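Whole-cell yeast assay. The mutant strain was incubated with compounds, and growth inhibition was determined by comparison with vehicle-treated cells.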

Assay [6] in a line: NCI Yeast Anticancer Drug Screen. Data for the mlh1 rad18 strain (AID 175). The conditions noted are these: S. cerevisiae mlh1 rad18 strain growth inhibition, active compounds read high; at 50.0 µM unless noted. An outline of the steps:
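Genetically defined yeast (DNA repair-deficient) exposed to compounds; growth inhibition determined relative to vehicle.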

Consider `CC(=O)c1ccc2c(c1)sc1ccccc12`, for which the growth inhibition in assay [1] is 66.9%; in assay [2] it was -25.3%; in assay [3], -6.4%; in assay [4] it was -2.25%; in assay [5], 28.5%; in assay [6], 55.9%.

Turning to `NC(=S)c1ccc2ccccc2c1`, the growth inhibition was 9.95% in assay [1]; 13.9% in assay [2]; 15.1% in assay [3]; 6.15% in assay [4]; 15.2% in assay [5]; 9.2% in assay [6].

In the case of `CN(C=O)c1c(F)cc(N=Nc2ccccc2)cc1F`, the growth inhibition is 2.8% in assay [1]; 1.15% in assay [2]; 6.65% in assay [3]; -16.1% in assay [4]; 2.25% in assay [5]; 9.7% in assay [6].

Regarding `C1=CC(=CN2CCc3ccccc3C2)C=C1`, the growth inhibition is 2.55% in assay [1]; -8.45% in assay [2]; 3.05% in assay [3]; -6.95% in assay [4]; -9.2% in assay [5]; 6.05% in assay [6].

As to `CSc1cccc(NC(=S)NC(=O)c2ccccc2)c1`, the growth inhibition in assay [1] is -0.25%; in assay [2], -8.15%; in assay [3], -0.65%; in assay [4] it was -2.4%; in assay [5], 2.55%; in assay [6], -17.4%.

As to `CCOC(Cn1ccc[n+]1CC(=O)c1ccccc1)OCC`, the growth inhibition in assay [1] was 0.9%; in assay [2], -5.25%; in assay [3], -10.8%; in assay [4], -21.6%; in assay [5] it was -5.75%; in assay [6] it was 9.1%.

Turning to `Cn1nnnc1NCc1ccccc1`, the growth inhibition is -2.55% in assay [1]; 5.35% in assay [2]; -5.85% in assay [3]; -24.6% in assay [4]; -2% in assay [5]; 5.15% in assay [6].

On to `COC1C(OC(=O)c2ccc(C)[nH]2)C(O)C(Oc2ccc3c(O)c(NC(=O)c4c[nH]c(C(=O)Nc5c(O)c6ccc(OC7OC(C)(C)C(OC)C(OC(=O)c8ccc(C)[nH]8)C7O)c(C)c6oc5=O)c4C)c(=O)oc3c2C)OC1(C)C` (stereo unspecified), for which the growth inhibition in assay [1] is 17%; in assay [2] it was 8.45%; in assay [3], 15.2%; in assay [4], 24.7%; in assay [5], 11.4%; in assay [6], 26.6%.

Take `O=C1c2ccccc2C(=O)c2cc3nc4c5ccccc5c5ccccc5c4nc3cc21`: the growth inhibition in assay [1] was -35%; in assay [2] it was -21.2%; in assay [3] it was -27.2%; in assay [4], -37.6%; in assay [5] it was 3.35%; in assay [6], -13.6%.

Take `COC(=O)C(Cc1ccc(O)cc1)NC(=O)C(CC(=O)OCc1ccccc1)NC(=O)OCc1ccccc1` (stereo unspecified) (Cbz-Asp(OBn)-Tyr-OMe; configuration not given here): the growth inhibition in assay [1] was -11.3%; in assay [2] it was -5.95%; in assay [3], -0.7%; in assay [4], -3.45%; in assay [5], -21.4%; in assay [6], 0.55%.

For `CCOC(=O)c1ccc(Cn2c(C)cc(=O)n(Cc3ccc(C(=O)OCC)cc3)c2=O)cc1`, the growth inhibition in assay [1] was 0.25%; in assay [2] it was -14.1%; in assay [3], -9.9%; in assay [4] it was -27.6%; in assay [5], 4.05%; in assay [6], -7.7%.

For `O=C(O)c1cc([N+](=O)[O-])cc([N+](=O)[O-])c1-c1ccccc1`, the growth inhibition in assay [1] is -10.4%; in assay [2] it was -2.6%; in assay [3], 6.2%; in assay [4], -13.4%; in assay [5], 44.6%; in assay [6], -10%.

`COc1ccc(N2C(N)=C(C#N)C(C#N)(C#N)C2c2cccc([N+](=O)[O-])c2)cc1` (stereo unspecified): the growth inhibition in assay [1] is 8.8%; in assay [2], -5.05%; in assay [3], -2.05%; in assay [4], 0.25%; in assay [5] it was -31.9%; in assay [6] it was 79.7% (active).

In the case of `CCCCCCC(=O)OCC(=O)c1ccc(Br)cc1`, the growth inhibition in assay [1] is 2.85%; in assay [2], 28.2%; in assay [3] it was 15.2%; in assay [4], -115%; in assay [5] it was 22.2%; in assay [6], 15%.

Regarding `OC1(c2cccc(C(F)(F)F)c2)CCN(C2CC2c2ccccc2)CC1` (stereo unspecified), the growth inhibition is 87.2% (active) in assay [1]; 77.7% (active) in assay [2]; 90.8% (active) in assay [3]; 85.1% (active) in assay [4]; 84.3% (active) in assay [5]; 81.5% (active) in assay [6].

As for `Cc1sc2ccccc2[n+]1CCC(=O)O`, the growth inhibition is -23.1% in assay [1]; -14% in assay [2]; -38.6% in assay [3]; -72.8% in assay [4]; -14.8% in assay [5]; -7.65% in assay [6].

With `CC1=NN(c2ccccc2)C(=O)C1O` (stereo unspecified), the growth inhibition in assay [1] is 12.1%; in assay [2] it was 16.2%; in assay [3], -6.05%; in assay [4], -25.4%; in assay [5] it was -10.6%; in assay [6], 2.5%.

`O=C1OC(=O)C2C3CC(C(Br)C3Br)C12` (stereo unspecified): the growth inhibition in assay [1] was 3.8%; in assay [2], -14.4%; in assay [3], 7.8%; in assay [4], -36.5%; in assay [5] it was -1.2%; in assay [6], 21.5%.

Turning to `COc1ccc(/C=C(\C(=O)OCC(C)C)c2ccc(OC)c(OC)c2)cc1OC`, the growth inhibition was 2.6% in assay [1]; -17.1% in assay [2]; 8.5% in assay [3]; -6.15% in assay [4]; -7.2% in assay [5]; 16.4% in assay [6].

Consider `CC(=O)N(c1nc2ccccc2s1)N1C(=O)c2ccccc2C1=O`, for which the growth inhibition in assay [1] is -18.8%; in assay [2], -33.3%; in assay [3] it was -17.9%; in assay [4], -2.15%; in assay [5] it was -40.2%; in assay [6], -20.2%.

With `CC(CC(=O)c1cccc2ccccc12)C(=O)O` (stereo unspecified), the growth inhibition is 19% in assay [1]; 3.3% in assay [2]; 2.85% in assay [3]; 0.55% in assay [4]; -10.7% in assay [5]; 24.3% in assay [6].
